# Assay outcomes deposited in PubChem by National Center for Advancing Translational Sciences (NCATS).
# Compounds with a hit are over-represented: about 7.1% of the library has one in this group of screens.
# ELG1 genotoxic – genotoxicity induction in ELG1-luciferase HEK293T cells. actives 1.3% (n = 330,000). AID 504466. HEK293T ELG1-luciferase reporter, luminescence, 16 h. Potency, µM (series often up to 46 µM), for inactives: at the highest dose activity change, positive = activation, actives largely listed as activators; further: % of control where 0% means no effect; nearly all actives have a fitted effect of over 60% in size
#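 ELG1-luciferase HEK293T cells, 2,000/well; compound pinned in; 16 hr, 37 °C, 5% CO2; ONE-Glo, 30 min RT; luminescence on CCD imager.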
# AT treatment – potential ataxia-telangiectasia treatments restoring KAP-1 phosphorylation; F2112 A-T fibroblasts, KAP-1 phosphorylation AlphaLISA; neocarzinostatin DNA damage 30 min before lysis; Potency, µM (series often up to 57.5 µM), inactives show at the top dose activation, hits mostly activators; actives 0.19% (n = 320,000); AID 485349; further: % of control where 0% means no effect; nearly all actives have a fitted effect of over 45% in size
#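 ATM-like activity read as KAP-1 phosphorylation via AlphaLISA donor/acceptor antibody pairs after lysis and 6 hr at 25C. Cells were ATM-null patient fibroblasts (F2112, hTERT), dosed 60 min, then exposed to the DSB inducer NCS for 30 min.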
# MCF10A rerep – inducers of DNA re-replication in MCF 10A breast cells. actives 2.9% (n = 350,000). MCF 10A DNA re-replication, Hoechst nuclear intensity, 48 h. Potency, µM (highest dose often 46.1 µM), for inactives: at the top dose activity, positive = re-replication, actives largely listed as activators. AID 624296; further: % of control where 0% means no effect; nearly all actives have a fitted effect of over 50% in size
# SW480 rereplic – DNA re-replication induction in SW480 cells | Potency, µM (top dose mostly 46.1 µM), for the others: at the top dose re-replication activation, usual class: activators | actives 1.8% (n = 340,000) | SW480 DNA re-replication, Hoechst DNA content imaging, 48 h | AID 624297; further: % of control where 0% means no effect; nearly all actives have a fitted effect of over 55% in size
#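 Image-based read-out: total Hoechst fluorescence of nuclei (405 nm excitation, 500-530 nm emission), with hits raising the fraction of high-intensity nuclei. SW480 colon cells incubated 48 hr with compounds at 37 C.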
# p53 reactivator – restores transcriptional activity of mutant p53 | H1299 p53-A138V BP100-luciferase reporter, luminescence, 24 h | Potency, µM (top dose mostly 92.2 µM), without a hit: at the highest dose activity change, positive = activation, usual class: activators | actives 0.063% (n = 320,000); further: % of control where 0% means no effect; nearly all actives have a fitted effect of over 45% in size
#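 H1299 (p53-null), stable ts p53-A138V + BP100-Luc; 1000 cells/well, Opti-MEM/10% FBS; cpd 4 pt, 1:5; 24 h, 37 deg C, 5% CO2; detection reagent 10 min RT; luminescence.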
# ELG1 repair inh – blocks ELG1-dependent DNA repair in HEK293T cells. HEK293T ELG1-luciferase reporter, luminescence, 16 h; DNA damage induced by 5-fluorouridine. Potency, µM (series often up to 46.1 µM), for inactives: at the top dose activity change, negative = inhibition, hits mostly inhibitors. actives 2.3% (n = 330,000); further: on the % scale 0 is the no-effect control and ±100 the full control effect; nearly all actives have a fitted effect of over 55% in size
#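 Luminescence from the luciferase reporter, measured 30 min after ONE-Glo reagent at room temperature, was the read-out. Beforehand, 2,000 cells per well were exposed for 16 hr at 37 °C to 5-fluorouridine together with compound or vehicle.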
# Active calls of the source: *; ? = inconclusive; . = no result shown; [ ] = dose if it differs, or a comment. The call rests on the fitted dose curve; in most records, active means well fitted curve in the direction sought with a large enough effect; inconclusive means small, poorly fitted or top-dose-only effect, or another doubt; inactive means no such curve, though single readings can be large; an effect the other way counts as inactive or inconclusive. Potency means the concentration at half of the fitted maximal effect.
SMILES,ELG1 genotoxic,AT treatment,MCF10A rerep,SW480 rereplic,p53 reactivator,ELG1 repair inh
CC(C)CC(OC(=O)c1nsc(Cl)c1Cl)C(=O)NC1CCCC1 (configuration not stated),0%,-7%,10%,5%,5%,-1%
CCC(=O)Nc1ccc2oc(-c3cccc(C)c3)nc2c1,0.41µM*,-6%,-2%[9.22 µM],6%,1%,?
O=C(N/N=C/c1cn(CCOc2ccccc2)c2ccccc12)c1ccncc1,-3%,1%,0%,-6%,?,-12%
COc1ccc(CC(=O)Nc2nc(-c3ccccc3)c(C(C)=O)s2)cc1OC,-2%,4%,?,?,-9%,18µM*
CCN(CC)c1ccc(NC(=O)CSc2nc(C3CC3)nc3ccccc23)cc1C,-2%,2%,6.5µM*,8.2µM*,0%,-27%
CCOc1ccc(CC(=O)Nc2ccc(S(=O)(=O)N3CCCC3)cc2)cc1,-4%,8%,6%,13%,-12%,-16%
COc1ccc(OC)c(S(=O)(=O)ON2C(=O)c3ccccc3C2=O)c1,10%,0%,6.5µM*,?,-3%,-1%
Cc1c(CCCl)c(Cl)n2c(nc3ccccc32)c1C#N,.,.,2.9µM*,?,.,.
O=C(Nc1cccc(C(=O)NC2CC2)c1)c1ccc(Cl)c(S(=O)(=O)N2CCOCC2)c1,-4%,13%,5%,-11%,-6%,13µM*
O=C1/C(=N\S(=O)(=O)c2cccs2)C([n+]2ccccc2)=C([O-])c2ccccc21,-17%,-4%,17%,12µM*,-16%,2.6µM*
CCOC(=O)C(=Cc1ccc(OCc2ccc([N+](=O)[O-])cc2)c(OC)c1)C(=O)OCC,-9%,4%,5.8µM*,4.6µM*,-12%,18µM*
CCC(C)(C)n1nnnc1C(c1cc(OC)ccc1OC)N1CCN(Cc2ccccc2)CC1 (configuration not stated),0%,-2%,3%,-2%,-3%,-7%
Cc1csc(N(C(=O)c2cccc(S(=O)(=O)N3CCCC3)c2)c2ccccc2)n1,-16%,.,-4%,-1%,0%,21µM*
CC(NC(=O)C1CCN(C(=O)[C@@H]2Cc3ccccc3CN2)CC1)c1ccccc1 (some centres not stated),0%,-5%,2%,0%,6%,18%
COc1ccc(NC(=O)COC(=O)COc2cccc3c2OC(C)(C)C3)cc1,-3%,-2%,-1%,-3%,-1%,4%
CCc1ccc(C(=O)C(C)OC(=O)Cc2n[nH]c(=O)c3ccccc23)cc1 (configuration not stated),-4%,-3%,15µM*,?,-10%,-21%
CCOC(=O)c1cc(-c2ccccc2)sc1NC(=O)C(C)Sc1nnnn1C (configuration not stated),-15%,-2%,7%,15%,-10%,18µM*
Cc1onc(-c2ccccc2Cl)c1C(=O)OCc1cnc(Cl)s1,-6%,2%,23µM*,4%,-3%,-13%
O=C(NCc1ccco1)c1cc(-c2cccs2)nc2ccccc12,-3%,-4%,13%,.,-12%,15µM*
Fc1c(F)c(F)c(/C=N/NC(=S)Nc2cccnc2)c(F)c1F,-8%,-6%,11µM*,?,-10%,?
CC(C)(C)CCN1CCC(CN2CCNC(=O)C2=O)CC1,.,.,0%,-8%,.,.
CC(=O)c1ccc(-c2ccc(C(=O)N3CCC(C(N)=O)CC3)o2)cc1,?,0%,-1%,-14%,8%,?
COc1cc([N+](=O)[O-])cc(/C=N/NC(=O)Cn2nccc2C)c1O,-3%,-8%,18µM*,16µM*,6%,-17%
Cc1cc(C(=O)NC2CCCc3c2cnn3-c2ccccc2F)nc(C)n1 (configuration not stated),-1%,-2%,8%,-5%,-8%,13µM*
COc1cc(C(c2c(C)[nH][nH]c2=O)c2c(C)[nH][nH]c2=O)ccc1OCc1ccc([N+](=O)[O-])cc1,18µM*,3%,21µM*,?,?,?
SMILES,ELG1 genotoxic,AT treatment,MCF10A rerep,SW480 rereplic,p53 reactivator,ELG1 repair inh
CNC(=S)N(CCO)Cc1cc2cc3c(cc2[nH]c1=O)OCCO3,0%,2.8µM*,1%,20%,1%,11%
CC1CCN(c2nc3c(c(=O)n(C)c(=O)n3C)n2CCSc2ncccn2)CC1,3%,-1%,0%,-4%,-1%,1%
CCOc1c(OC)cccc1C1CC(=O)Nc2cc(OC)c(OC)cc21 (configuration not stated),11%,4%,4%,-10%,-4%,-25%
CCOc1ccc(/C=N/NC(=O)c2cc3c(OC)cc(OC)c(OC)c3[nH]2)cc1,-16%,-7%,?,?,14%,8.2µM*
Cc1ccccc1C1c2[nH]c3ccccc3c2C[C@H]2C(=O)N(c3ccccc3C(=O)NCCCN3CCOCC3)C(=O)N12 (some centres not stated),-5%,4%,12µM*,?,3%,?
Cc1ccc(Cl)cc1NC(=O)C1CCCN(S(=O)(=O)c2c(C)noc2C)C1 (configuration not stated),.,-5%,-1%,-1%,63%,?
O=C1C=CC(=O)N1c1ccccc1N1C(=O)C=CC1=O,.,.,?,2.3µM*,.,.
NC(=S)N/N=C/c1c(O)c(Br)cc2oc3c(c12)CCCC3,0%,-7%,?,18µM*,0%,21µM*
Cc1ccc(-n2nc(C)c(C(=O)Nc3cccc(C(=O)NC4CC4)c3)n2)c(C)c1,-2%,12%,3%,-25%,-7%,?
Cc1cccc(C(=O)NCc2nnc(SCC(=O)Nc3nncs3)n2C)c1,-4%,9%,8%,?,-1%,10%
CC(=O)c1ccc(N2CCN(C(=O)CCCn3c(=O)[nH]c4ccc(Br)cc4c3=O)CC2)cc1,-14%,-3%,2%,-2%,-5%,18µM*
c1cc2[nH]snc2c2nc(C3CC3)nc12,-10%,5%,21µM*,20%,7%,5.8µM*
Nc1cc2c(cc1C(=O)c1cccc(Br)c1)OCCO2,2%,-2%,21µM*,?,0%,-10%
COC(Cn1c2c(c3cc(C)ccc31)CCCC2NCc1ccccc1)OC (configuration not stated),-6%,31%,?,0%,5%,?
